Test results from paper PMC7862700, “An all-to-all approach to the identification of sequence-specific readers for epigenetic DNA modifications on cytosine”.

How the values were obtained:
Assay in all cases: DAPPL (digital affinity profiling via proximity ligation, sequencing); 10 mM Tris-HCl pH 7.5, 50 mM NaCl, 1 mM DTT, 4% glycerol, room temperature, 30 min; GST-TFs on glutathione beads, 16-mer random dsDNA library, 0.1% formaldehyde crosslink after washing; high values mean tight binding
FEV = target: T1, FEV (Homo sapiens, UniProt Q99581 1-238); conditions: protein: recombinant; tags: N-terminal GST; dsDNA, one strand shown
T1 sequence: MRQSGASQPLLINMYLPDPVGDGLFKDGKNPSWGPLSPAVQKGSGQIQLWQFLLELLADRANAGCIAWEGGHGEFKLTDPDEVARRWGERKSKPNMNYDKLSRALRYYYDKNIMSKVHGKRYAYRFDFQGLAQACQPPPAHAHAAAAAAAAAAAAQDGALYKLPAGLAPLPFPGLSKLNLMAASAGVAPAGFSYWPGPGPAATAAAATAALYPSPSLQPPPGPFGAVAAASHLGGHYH
How it was run: (§1)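 Pools of DNA-barcoded human transcription factors, expressed in yeast as GST fusions on glutathione beads and combined with a tag-only sample, were incubated with 200 nmole of a 16-mer random double-stranded DNA library. Incubation took 30 min at room temperature in Tris/NaCl/DTT/glycerol buffer and was followed by washing, 0.1% formaldehyde crosslinking, proximity ligation (BsaI/T4 ligase, 1 h, 37 °C), PCR amplification and sequencing on an Illumina NextSeq500. Binding signal is the ratio of a hexamer's read frequency for a factor to its frequency for the tag-only sample.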

ETV5 = ETV5 (Homo sapiens, UniProt P41161 1-510); conditions: protein: recombinant; tags: N-terminal GST; dsDNA, one strand shown
Sequence of ETV5 (P41161 whole entry): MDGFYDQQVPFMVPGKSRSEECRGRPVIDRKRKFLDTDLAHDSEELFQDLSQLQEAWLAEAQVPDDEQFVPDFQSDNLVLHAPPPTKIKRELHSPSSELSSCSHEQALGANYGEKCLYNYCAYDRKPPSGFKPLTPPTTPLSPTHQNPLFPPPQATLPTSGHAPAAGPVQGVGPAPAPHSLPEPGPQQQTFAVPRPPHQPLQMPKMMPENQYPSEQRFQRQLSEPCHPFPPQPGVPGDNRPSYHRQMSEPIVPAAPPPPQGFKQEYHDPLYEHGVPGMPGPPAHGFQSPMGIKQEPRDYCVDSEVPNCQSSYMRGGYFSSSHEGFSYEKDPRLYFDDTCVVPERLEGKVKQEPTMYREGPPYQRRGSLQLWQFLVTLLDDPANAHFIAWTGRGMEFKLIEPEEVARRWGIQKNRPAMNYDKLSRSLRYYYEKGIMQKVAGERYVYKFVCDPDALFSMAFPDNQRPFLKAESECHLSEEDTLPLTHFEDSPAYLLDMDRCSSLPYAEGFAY
How it was run: as §1

HSF1 = HSF1 (Homo sapiens, UniProt Q00613 1-529); conditions: protein: recombinant; tags: N-terminal GST; chain copies: 3; dsDNA, one strand shown
Sequence of HSF1 (Q00613 whole entry): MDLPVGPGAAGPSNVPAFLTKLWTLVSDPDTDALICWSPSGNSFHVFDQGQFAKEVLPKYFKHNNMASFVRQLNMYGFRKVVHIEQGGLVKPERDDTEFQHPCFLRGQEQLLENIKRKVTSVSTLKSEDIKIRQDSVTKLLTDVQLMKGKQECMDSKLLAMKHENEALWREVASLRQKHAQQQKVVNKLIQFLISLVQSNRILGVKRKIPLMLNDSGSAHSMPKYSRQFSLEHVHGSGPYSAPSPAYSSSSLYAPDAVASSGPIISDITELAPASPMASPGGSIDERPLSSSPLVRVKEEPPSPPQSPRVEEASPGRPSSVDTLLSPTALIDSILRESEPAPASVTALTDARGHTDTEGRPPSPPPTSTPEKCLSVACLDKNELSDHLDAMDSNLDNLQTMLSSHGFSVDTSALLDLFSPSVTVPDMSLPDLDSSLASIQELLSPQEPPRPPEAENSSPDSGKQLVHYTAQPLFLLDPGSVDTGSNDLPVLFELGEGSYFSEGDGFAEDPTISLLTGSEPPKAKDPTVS
How it was run: as §1

SPIC = target: T2, SPIC (Homo sapiens, UniProt Q8N5J4 1-248); conditions: protein: recombinant; tags: N-terminal GST; dsDNA, one strand shown
T2 sequence: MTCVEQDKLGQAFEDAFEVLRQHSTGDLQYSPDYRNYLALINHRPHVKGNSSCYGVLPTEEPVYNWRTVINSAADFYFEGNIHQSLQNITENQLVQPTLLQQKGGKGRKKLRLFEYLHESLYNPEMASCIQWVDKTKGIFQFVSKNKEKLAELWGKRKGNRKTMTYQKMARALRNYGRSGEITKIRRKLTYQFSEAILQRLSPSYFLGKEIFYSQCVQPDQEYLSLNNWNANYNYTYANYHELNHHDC
How it was run: as §1

ELF4 = ELF4 (Homo sapiens, UniProt Q99607 1-663); conditions: protein: recombinant; tags: N-terminal GST; dsDNA, one strand shown
Sequence of ELF4 (Q99607 whole entry): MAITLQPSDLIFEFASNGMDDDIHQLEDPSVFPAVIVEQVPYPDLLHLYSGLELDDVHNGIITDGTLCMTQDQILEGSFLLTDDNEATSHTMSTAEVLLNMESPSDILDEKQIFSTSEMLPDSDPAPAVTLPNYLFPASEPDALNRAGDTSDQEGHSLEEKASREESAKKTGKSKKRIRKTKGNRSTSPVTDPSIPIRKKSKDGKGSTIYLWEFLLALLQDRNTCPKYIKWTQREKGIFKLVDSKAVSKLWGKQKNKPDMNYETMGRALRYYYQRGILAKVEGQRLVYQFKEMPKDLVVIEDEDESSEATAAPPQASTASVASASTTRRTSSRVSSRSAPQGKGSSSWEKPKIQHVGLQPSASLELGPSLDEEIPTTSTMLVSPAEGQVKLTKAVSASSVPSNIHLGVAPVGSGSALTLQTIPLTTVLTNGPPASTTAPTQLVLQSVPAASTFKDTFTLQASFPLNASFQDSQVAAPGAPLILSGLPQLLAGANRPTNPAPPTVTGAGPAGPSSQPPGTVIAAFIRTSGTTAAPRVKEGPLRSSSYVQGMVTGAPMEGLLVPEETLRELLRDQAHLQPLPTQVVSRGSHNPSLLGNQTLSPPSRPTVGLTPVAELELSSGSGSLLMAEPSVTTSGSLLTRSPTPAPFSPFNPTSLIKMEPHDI
How it was run: as §1

ELK4 = target: T3, ELK4 (Homo sapiens, UniProt P28324-2 1-405); conditions: protein: recombinant; tags: N-terminal GST; dsDNA, one strand shown
T3 sequence: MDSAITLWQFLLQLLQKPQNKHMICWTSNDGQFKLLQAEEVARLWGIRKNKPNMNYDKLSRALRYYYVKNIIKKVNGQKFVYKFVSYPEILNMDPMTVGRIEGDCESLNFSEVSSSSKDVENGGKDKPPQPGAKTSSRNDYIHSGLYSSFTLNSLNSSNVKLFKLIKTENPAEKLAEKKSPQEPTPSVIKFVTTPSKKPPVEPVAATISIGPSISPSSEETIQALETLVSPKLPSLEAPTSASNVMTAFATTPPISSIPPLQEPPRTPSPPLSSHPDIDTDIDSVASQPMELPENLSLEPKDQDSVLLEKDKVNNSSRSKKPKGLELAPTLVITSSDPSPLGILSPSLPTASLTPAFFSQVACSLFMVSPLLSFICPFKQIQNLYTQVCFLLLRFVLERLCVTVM
How it was run: as §1

ETV2 = target: T4, ETV2 (Homo sapiens, UniProt O00321 1-342); conditions: protein: recombinant; tags: N-terminal GST; dsDNA, one strand shown
T4 sequence: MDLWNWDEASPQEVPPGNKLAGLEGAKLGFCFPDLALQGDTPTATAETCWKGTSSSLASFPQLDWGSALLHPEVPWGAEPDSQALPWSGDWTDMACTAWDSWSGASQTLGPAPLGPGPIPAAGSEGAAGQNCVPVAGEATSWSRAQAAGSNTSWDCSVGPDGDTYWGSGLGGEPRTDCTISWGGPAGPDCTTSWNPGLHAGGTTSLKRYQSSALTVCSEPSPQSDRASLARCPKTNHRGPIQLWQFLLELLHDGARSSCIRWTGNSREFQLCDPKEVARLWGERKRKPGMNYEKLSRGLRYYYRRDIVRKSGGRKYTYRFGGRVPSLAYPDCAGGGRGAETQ
How it was run: as §1

ELF3 = target: T5, ELF3 (Homo sapiens, UniProt P78545 1-371); conditions: protein: recombinant; tags: N-terminal GST; dsDNA, one strand shown
T5 sequence: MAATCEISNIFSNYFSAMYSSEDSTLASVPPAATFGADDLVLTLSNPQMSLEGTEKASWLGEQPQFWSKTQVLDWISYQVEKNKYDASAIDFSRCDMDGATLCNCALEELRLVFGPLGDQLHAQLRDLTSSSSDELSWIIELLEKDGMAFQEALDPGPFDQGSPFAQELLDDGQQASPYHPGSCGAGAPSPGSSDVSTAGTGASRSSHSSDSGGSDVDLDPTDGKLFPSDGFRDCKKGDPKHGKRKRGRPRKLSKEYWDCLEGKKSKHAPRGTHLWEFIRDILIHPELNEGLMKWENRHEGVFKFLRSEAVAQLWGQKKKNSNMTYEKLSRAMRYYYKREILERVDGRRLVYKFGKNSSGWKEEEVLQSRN
How it was run: as §1

CRX = CRX (Homo sapiens, UniProt O43186 1-299); conditions: protein: recombinant; tags: N-terminal GST; dsDNA, one strand shown
Sequence of CRX (O43186 whole entry): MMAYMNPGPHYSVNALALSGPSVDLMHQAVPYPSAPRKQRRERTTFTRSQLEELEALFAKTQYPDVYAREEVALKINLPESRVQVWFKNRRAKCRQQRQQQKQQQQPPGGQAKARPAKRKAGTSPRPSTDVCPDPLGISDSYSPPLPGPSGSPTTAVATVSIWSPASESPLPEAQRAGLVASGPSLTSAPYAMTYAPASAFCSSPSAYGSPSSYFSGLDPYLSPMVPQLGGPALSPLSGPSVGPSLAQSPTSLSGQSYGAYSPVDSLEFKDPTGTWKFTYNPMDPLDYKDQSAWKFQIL
How it was run: as §1

ETV1 = ETV1 (Homo sapiens, UniProt P50549 1-477); conditions: protein: recombinant; tags: N-terminal GST; dsDNA, one strand shown
Sequence of ETV1 (P50549 whole entry): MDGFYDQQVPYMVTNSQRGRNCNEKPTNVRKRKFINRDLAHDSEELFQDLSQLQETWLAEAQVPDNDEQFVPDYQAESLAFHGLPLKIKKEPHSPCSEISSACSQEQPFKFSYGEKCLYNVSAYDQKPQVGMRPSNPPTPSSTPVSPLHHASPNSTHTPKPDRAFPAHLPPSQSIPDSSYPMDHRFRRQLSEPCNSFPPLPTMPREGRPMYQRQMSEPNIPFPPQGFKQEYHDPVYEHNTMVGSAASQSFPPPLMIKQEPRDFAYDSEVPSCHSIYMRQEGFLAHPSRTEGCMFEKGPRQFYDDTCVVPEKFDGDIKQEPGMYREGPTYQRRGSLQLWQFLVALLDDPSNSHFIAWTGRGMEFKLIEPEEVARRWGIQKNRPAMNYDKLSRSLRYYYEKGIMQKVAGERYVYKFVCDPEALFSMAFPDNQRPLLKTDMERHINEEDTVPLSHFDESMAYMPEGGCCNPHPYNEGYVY
How it was run: as §1

TTGACT
binding signal (FEV): 1.15 fold enrichment (6-mer frequency, TF over GST control) | binding signal (ETV5): 1.13 fold enrichment (6-mer frequency, TF over GST control) | binding signal (HSF1): 1.12 fold enrichment (6-mer frequency, TF over GST control) | binding signal (SPIC): 1.15 fold enrichment (6-mer frequency, TF over GST control) | binding signal (ELF4): 1.21 fold enrichment (6-mer frequency, TF over GST control) | binding signal (ELK4): 1.3 fold enrichment (6-mer frequency, TF over GST control) | binding signal (ETV2): 1.27 fold enrichment (6-mer frequency, TF over GST control) | binding signal (ELF3): 1.15 fold enrichment (6-mer frequency, TF over GST control) | binding signal (CRX): 1.09 fold enrichment (6-mer frequency, TF over GST control) | binding signal (ETV1): 1.18 fold enrichment (6-mer frequency, TF over GST control)
